BaF3 tox – parental Ba/F3 cell viability inhibition, counter-screen for JAK2V617F inhibitor project, murine pro-B, CellTiter-Glo luminescence; hit rate 1.1% among 220,000; CellTiter-Glo ATP luminescence; inhibition, % at 5.6 µM;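 active = inhibition above a per-campaign cutoff, the mean inhibition of all tested compounds plus 3 SD, cut at about 27% in these data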;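 also: 0% = DMSO wells and 100% = JAK Inhibitor I control wells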
Ba/F3 V617F tox – reduced viability of JAK2V617F-dependent Ba/F3 cells, primary screen, JAK2V617F inhibitor project, cell-based, Ba/F3 EpoR-JAK2V617F, luminescence; ATP luminescence; inhibition, % at 5.6 µM; hit rate 1.1% among 220,000; AID 1446, 2008;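 active = inhibition above the campaign mean plus 3 SD over all tested compounds, cut at about 24% in these data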;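 also: cytokine-independent growth of Ba/F3 cells driven by EpoR plus mutant JAK2; 0% = DMSO-treated cells and 100% = JAK inhibitor I control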
APP transl inh – inhibitors of APP translation via 5'UTR reporter, primary screen, APP 5'UTR luciferase, SH-SY5Y cells. SH-SY5Y APP 5'UTR-luciferase reporter, luminescence. inhibition, % at 2 µM. hit rate 0.82% among 190,000;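 active = inhibition above a set limit, derived from the sample mean plus 3 SD, cut at about 45% in these data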
IEC-6 cytotox – cytotoxicity in IEC-6 intestinal epithelial cells, primary screen, cytotoxicity control for KLF5 inhibitor project, cell-based, luminescence | IEC-6 cytotoxicity, luminescence viability | AID 1825, 2009 | hit rate 0.78% among 290,000 | inhibition, % at 5 µM; in the data active = inhibition above about 22%;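 also: 0% = plate median of test compound wells and 100% = cytotoxic reference compound wells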
KLF5 inhibitor – KLF5 expression inhibitors, primary screen, DLD-1 cells, luminescence; hit rate 0.23% among 290,000; DLD-1 KLF5 promoter-luciferase reporter; inhibition, % at 5 µM; AID 1700, 2009;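 active = inhibition above a per-plate limit of that plate's mean compound inhibition plus 3 SD, cut at about 60% in these data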;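 also: 0% = DMSO wells and 100% = LY294002 at 200 µM; higher means less KLF5 promoter-driven luciferase light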
* hit, by the source's call; . = not tested or not shown; ! = not active in a repeat. Hits are enriched below; roughly 1.8% of the tested compounds scored in any of these assays.

SMILES	BaF3 tox	Ba/F3 V617F tox	APP transl inh	IEC-6 cytotox	KLF5 inhibitor
CN(C)c1ccc2nc3ccc(=[N+](C)C)cc-3sc2c1	101*	97*	62*	6	31
CCCNc1nc2c(c(=O)n(C)c(=O)n2C)n1CCc1ccccc1	3	-1	-7	0	2
CCCOc1ccc(/C=N/NC(=O)CSCc2ccc([N+](=O)[O-])cc2)cc1OCC	7	2	3	-1	-24
O=C(Nc1ccc(N2CCN(C(=O)c3ccc(Cl)cc3)CC2)cc1)c1ccc([N+](=O)[O-])o1	6	3	96*	-4	-28
COc1ccccc1C(=O)Nc1nc2ccc(S(C)(=O)=O)cc2s1	4	1	-22	-6	-75
COc1ccc(/C=N/NC(N)=S)cc1	-1	0	.	-2	9
Cn1c(/C=N/Nc2nc3ccccc3[nH]2)nc2ccccc21	9	6	-35	8	-62
COc1ccc(NC(=O)c2cn(CCC#N)nc2-c2cc3ccccc3o2)cc1	3	7	46*	-8	-3
Cc1c(C(=O)C(=O)NCCCn2ccnc2)c2ccccc2n1C	2	1	8	1	-25
Cc1[nH][nH]c(=O)c1C(c1c(C)[nH][nH]c1=O)c1cn(Cc2ccc(Cl)c(Cl)c2)c2ccccc12	8	0	81*	8	-18
O=C(CC(=O)c1cc(Cl)ccc1O)c1ccccc1	7	1	-58	-1	-52
CCN(c1ccc(NC(=O)c2ccc(Cl)nc2)cc1)C(C)C	69*	77*	60*	69*	17
CCc1ccc(/C=C/c2c[nH]c3ccccc23)[n+](CC)c1	79*	94*	-1	-3	-9
Cc1nc(C(=O)NNC(=O)c2ccc(Cl)cc2)c(C(F)(F)F)o1	31*	-4	.	8	2
CCCCOc1ccc(C(=O)NCc2ccccn2)cc1	3	-2	48*	4	-11
CC(C)CCOC(=O)C[N+](C)(C)CCOC1CC2CCC1(C)C2(C)C (stereo not drawn)	76*	90*	12	2	-26
CCCC(=O)Nc1nnc(SCC(=O)NC2CC2)s1	.	.	.	-4	6
O=C(Nc1ccc([N+](=O)[O-])cc1)c1ccc(S(=O)(=O)N2CCCC2)cc1	.	.	.	-4	-15
Cc1ccc(C)c(S(=O)(=O)N2CCN(Cc3ccc(O)c4ncccc34)CC2)c1	1	21	56*	-1	26
O=C(CN(C(=O)CNC(=O)c1ccco1)c1ccc(F)cc1)NC1CCCCC1	.	.	.	-4	7
CC(=O)c1cn(CC(=O)Nc2ccc(C)cc2C)c2ccccc12	39*	25*	14	2	9
COc1cccc2c1C(=O)c1c(O)c3c(c(O)c1C2=O)C[C@@](O)(C(C)=O)C[C@@H]3O[C@H]1C[C@H](N)[C@H](O)[C@H](C)O1	101*	102*	96*	91*	43
c1cnc2ccc(C(c3nnnn3C3CCCCC3)N3CCN(C4CCCCC4)CC3)cc2c1 (stereo not drawn)	33*	37*	9	-6	-10
CCC(=O)N1CCN(c2ccccc2NC(=O)Cc2ccccc2)CC1	1	-3	-16	4	-4
O=C(Nc1ccn(Cc2c(F)c(F)cc(F)c2F)n1)c1ccc(COc2ccccc2Cl)cc1	2	-1	-16	2	-27
SMILES	BaF3 tox	Ba/F3 V617F tox	APP transl inh	IEC-6 cytotox	KLF5 inhibitor
CCOc1ccc(S(=O)(=O)N2CN3CCN(C3)C2)cc1	.	.	.	-2	-34
CCCCCCCC#Cc1ccccc1/C=N/S(=O)c1ccc(C)cc1 (stereo not drawn)	38*	8	19	-2	-20
Clc1ccc(-n2cc(-c3ccc(Br)cc3)[n+]3c2CCCCC3)cc1	60*	55*	.	-3	-20
Oc1c(CN2CCN(c3ccccn3)CC2)cc(Cl)c2cccnc12	4	-2	78*	-5	2
CCOc1cc(/C=C(\CC(=O)O)c2nc3ccccc3s2)ccc1OC	41*	9	-9	12	-5
Cc1ccn2c(Nc3ccccc3C)c(-c3ccccn3)nc2c1	0	-2	28	-1	-9
CCn1c2ccccc2c2cc([N+](=O)[O-])ccc21	7	-2	-18	-6	-11
Cc1ccc(S(=O)(=O)NCCCNS(=O)(=O)c2ccccc2)cc1	.	.	.	4	-28
Cc1cccc(NC(=S)NC(NC(=O)c2ccco2)C(Cl)(Cl)Cl)c1 (stereo not drawn)	1	2	58*	2	-33
COc1ccc(C2NC(=O)c3sc4nc(C)c(C(C)=O)c(-c5ccc(Cl)cc5)c4c3N2)cc1 (stereo not drawn)	5	-3	-12	-4	3
O=C(OC(C(=O)NCc1ccc2c(c1)OCO2)c1ccncc1)c1ccc(Cl)nc1 (stereo not drawn)	81*	4	17	6	4
CCOc1ccc(CN2CCN(Cc3[nH]c4ccccc4c3C)CC2CCO)cc1 (stereo not drawn)	6	-1	29	6	-17
CC1(C)Cc2c(c(-c3ccccc3)nc(N3CCOCC3)c2C(N)=O)CO1	0	-4	66*	-2	-8
COc1ccc(NS(=O)(=O)c2ccc(N3CCOCC3)c(NC(=O)c3ccc(OC)cc3)c2)cc1	42*	41*	-4	6	-20
O=C(/C=C/c1ccccc1)NNC(=O)c1cccs1	41*	24*	-3	-3	2
CCOc1cc(C)c(S(=O)(=O)Nc2ccc3cn[nH]c3c2)cc1C	40*	5	6	10	5
O=C(Oc1ccccc1C(=O)Nc1ccccc1)c1ccccc1Br	5	0	58*	8	-49
O=C(O)CC1S/C(=N/N=C/C=C/c2ccccc2)NC1=O (stereo not drawn)	97*!	3	3	10	-32
Cc1nn(S(=O)(=O)c2ccc(F)cc2)c(C)c1S(=O)(=O)N1CCCCC1	.	.	.	2	-11
CCOC(=O)C(=NC(C)CC)NNc1cccc(C(F)(F)F)c1 (stereo not drawn)	5	3	-16	3	-15
Cn1cc(CN2CCN(c3cnccn3)CC2)c(-c2cccc(Cl)c2)n1	-1	1	7	-2	-14
CC(OC(=O)c1cccnc1)C(=O)NCc1ccc2c(c1)OCO2 (stereo not drawn)	9	3	-8	-1	-1
C/C(CC(=O)Nc1ccc2c(c1)OCCO2)=N\NC(=O)c1ccccn1	0	-3	-136	-6	-106
COc1ccc(/C=C/c2c(-c3ccc(OC)cc3)oc3cccnc23)cc1	.	.	.	-1	-19
CCOc1ccc(S(=O)(=O)N2CCN(S(=O)(=O)c3ccc(OCC)cc3)C(C)C2)cc1 (stereo not drawn)	1	-3	52*	-5	-6
O=C1NCCCC1C(=O)N1CCN(C(c2ccccc2)c2ccccc2)CC1 (stereo not drawn)	2	-2	50*	-3	0
O=C(NC1CCCCCCC1)c1cc(COc2ccc3ncccc3c2)on1	39*	7	4	2	-9
CC(=O)Oc1ccc2oc(=O)c3c(c2c1)CCCN3C(=O)CN1CCN(c2ncccn2)CC1	5	-2	9	-3	-3
O=C(O)c1ccc(Cl)c(NC(=S)NC(=O)c2ccccc2[N+](=O)[O-])c1	2	-1	0	5	2
O=C(NC(=S)N1CCN(c2nc(-c3ccccc3)cs2)CC1)c1cncc(Br)c1	4	-3	-26	-2	-22

Screens deposited in PubChem by several laboratories.
